Results: PubChem BioAssay AID1159580 (chemical genetic matrix, 2015)
The whole screen tested about 5,500 compounds, of which about 2,000 (36%) were called active. Roughly 18% stayed inconclusive and do not appear here. Cut-off read from the data, not from the text of the source: active = normalized growth mostly below about 0.91 (no sharp cut-off); inconclusive = no clear call, values can overlap the other calls; inactive = mostly above about 0.92. Some of the results follow.

Assay: chemical genetic growth profiling, strain panel (AID 1159580);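 note: tested at 20 µM; growth read once vehicle control cultures reached saturation at 30 °C; 1 = growth at the plate median or of vehicle wells; lower values mean less growth of the strain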
Details: growth OD

Measured: normalized growth

O=C(/C=C/c1ccc(O)c(O)c1)O[C@@H]1C[C@](O)(C(=O)O)C[C@@H](O)[C@H]1O
inactive: S. cerevisiae deletion strains, locus YKL009W, strain mrt4, hits give low values 1.04 | S. cerevisiae deletion strains, locus YKL068W, hits give low values 1.01 | S. cerevisiae deletion strains, locus YKL085W, strain MDH1 (second series), hits give low values 1 | S. cerevisiae deletion strains, locus YKL085W, strain MDH1, hits give low values 1 | S. cerevisiae deletion strains, locus YKL160W, strain elf1, hits give low values 1.03 | S. cerevisiae deletion strains, locus YKR001C, strain vps1, hits give low values 1.03 | S. cerevisiae deletion strains, locus YKR026C, strain gcn3, hits give low values 0.973 | S. cerevisiae deletion strains, locus YKR091W, strain srl3, hits give low values 0.992 | S. cerevisiae deletion strains, locus YLL001W, strain dnm1, hits give low values 0.99 | S. cerevisiae deletion strains, locus YLL026W, hits give low values 0.985 | S. cerevisiae deletion strains, locus YLL041C, strain sdh2, hits give low values 0.974 | S. cerevisiae deletion strains, locus YLR027C, strain aat2, hits give low values 0.999 | S. cerevisiae deletion strains, locus YLR039C, strain RIC1, hits give low values 1.05 | S. cerevisiae deletion strains, locus YLR058C, strain SHM2, hits give low values 1.01 | S. cerevisiae deletion strains, locus YLR102C, strain apc9, hits give low values 1.01 | S. cerevisiae deletion strains, locus YLR113W, strain HOG1, hits give low values 1 | S. cerevisiae deletion strains, locus YLR221C, strain rsa3, hits give low values 0.972 | S. cerevisiae deletion strains, locus YLR258W, strain gsy2, hits give low values 0.985 | S. cerevisiae deletion strains, locus YLR262C, strain YPT6 (second series), hits give low values 0.996 | S. cerevisiae deletion strains, locus YLR262C, strain YPT6, hits give low values 1.11 | S. cerevisiae deletion strains, locus YLR268W, strain sec22, hits give low values 1.05 | S. cerevisiae deletion strains, locus YLR320W, strain mms22, hits give low values 0.969 | S. cerevisiae deletion strains, locus YLR330W, strain CHS5, hits give low values 1.01 | S. cerevisiae deletion strains, locus YLR342W, strain FKS1 (second series), hits give low values 0.998 | S. cerevisiae deletion strains, locus YLR342W, strain FKS1, hits give low values 0.988 | S. cerevisiae deletion strains, locus YLR357W, strain rsc2, hits give low values 1 | S. cerevisiae deletion strains, locus YLR370C, strain arc18, hits give low values 0.986 | S. cerevisiae deletion strains, locus YLR371W, strain rom2, hits give low values 1.01 | S. cerevisiae deletion strains, locus YLR384C, strain iki3, hits give low values 0.96 | S. cerevisiae deletion strains, locus YLR418C, strain cdc73, hits give low values 0.992 | S. cerevisiae deletion strains, locus YML016C, strain PPZ1, hits give low values 1 | S. cerevisiae deletion strains, locus YML032C, strain rad52, hits give low values 0.999 | S. cerevisiae deletion strains, locus YML120C, strain ndi1, hits give low values 0.993 | S. cerevisiae deletion strains, locus YML124C, strain tub3, hits give low values 1.01 | S. cerevisiae deletion strains, locus YMR058W, strain fet3, hits give low values 0.978 | S. cerevisiae deletion strains, locus YMR078C, strain ctf18, hits give low values 1.02 | S. cerevisiae deletion strains, locus YMR125W, strain sto1, hits give low values 0.99 | S. cerevisiae deletion strains, locus YMR129W, hits give low values 0.991 | S. cerevisiae deletion strains, locus YMR205C, strain PFK2, hits give low values 1.03 | S. cerevisiae deletion strains, locus YMR223W, strain ubp8, hits give low values 1 | S. cerevisiae deletion strains, locus YMR231W, strain pep5, hits give low values 0.971 | S. cerevisiae deletion strains, locus YMR263W, strain SAP30, hits give low values 1.01 | S. cerevisiae deletion strains, locus YMR307W, strain GAS1, hits give low values 0.959 | S. cerevisiae deletion strains, locus YNL067W, strain RPL9B, hits give low values 1.04 | S. cerevisiae deletion strains, locus YNL071W, strain lat1, hits give low values 0.987 | S. cerevisiae deletion strains, locus YNL128W, strain TEP1, hits give low values 1.04 | S. cerevisiae deletion strains, locus YNL153C, strain GIM3, hits give low values 1.02 | S. cerevisiae deletion strains, locus YNL183C, strain NPR1, hits give low values 0.957 | S. cerevisiae deletion strains, locus YNL209W, strain ssb2, hits give low values 0.991 | S. cerevisiae deletion strains, locus YNL233W, strain BNI4, hits give low values 1.02 | S. cerevisiae deletion strains, locus YNL248C, strain rpa49, hits give low values 0.982 | S. cerevisiae deletion strains, locus YNL250W, strain rad50, hits give low values 1.03 | S. cerevisiae deletion strains, locus YNL271C, strain bni1, hits give low values 1.01 | S. cerevisiae deletion strains, locus YNL298W, strain CLA4, hits give low values 1.02 | S. cerevisiae deletion strains, locus YNL307C, strain MCK1, hits give low values 1.02 | S. cerevisiae deletion strains, locus YNL322C, strain KRE1 (second series), hits give low values 0.976 | S. cerevisiae deletion strains, locus YNL322C, strain KRE1, hits give low values 1 | S. cerevisiae deletion strains, locus YNR049C, strain mso1, hits give low values 0.973 | S. cerevisiae deletion strains, locus YNR052C, strain pop2, hits give low values 1.01 | S. cerevisiae deletion strains, locus YOL006C, strain TOP1, hits give low values 1.15 | S. cerevisiae deletion strains, locus YOL012C, strain htz1 0.974 | S. cerevisiae deletion strains, locus YOL147C, strain pex11, hits give low values 1.02 | S. cerevisiae deletion strains, locus YOR001W, strain rrp6, hits give low values 0.925 | S. cerevisiae deletion strains, locus YOR061W, strain CKA2, hits give low values 1.01 | S. cerevisiae deletion strains, locus YOR069W, strain VPS5, hits give low values 1.01 | S. cerevisiae deletion strains, locus YOR070C, strain gyp1, hits give low values 0.985 | S. cerevisiae deletion strains, locus YOR080W, strain dia2, hits give low values 0.983 | S. cerevisiae deletion strains, locus YOR083W, strain WHI5, hits give low values 1.04 | S. cerevisiae deletion strains, locus YOR106W, strain vam3, hits give low values 1 | S. cerevisiae deletion strains, locus YOR136W, strain idh2, hits give low values 1.03 | S. cerevisiae deletion strains, locus YOR144C, strain elg1, hits give low values 1.01 | S. cerevisiae deletion strains, locus YOR184W, strain ser1, hits give low values 1 | S. cerevisiae deletion strains, locus YOR231W, strain MKK1, hits give low values 1.02 | S. cerevisiae deletion strains, locus YOR265W, strain rbl2, hits give low values 0.999 | S. cerevisiae deletion strains, locus YOR270C, strain vph1, hits give low values 0.924 | S. cerevisiae deletion strains, locus YOR290C, strain snf2, hits give low values 1.01 | S. cerevisiae deletion strains, locus YOR316C, strain cot1, hits give low values 1.02 | S. cerevisiae deletion strains, locus YPL051W, strain arl3, hits give low values 0.999 | S. cerevisiae deletion strains, locus YPL055C, strain LGE1, hits give low values 1.03 | S. cerevisiae deletion strains, locus YPL078C, strain atp4, hits give low values 1.02 | S. cerevisiae deletion strains, locus YPL106C, strain sse1, hits give low values 0.995 | S. cerevisiae deletion strains, locus YPL240C, strain hsp82, hits give low values 0.969 | S. cerevisiae deletion strains, locus YPL256C, strain CLN2, hits give low values 1.01 | S. cerevisiae deletion strains, locus YPR119W, strain clb2, hits give low values 1.01 | S. cerevisiae deletion strains, locus YPR141C, strain kar3, hits give low values 1.01 | S. cerevisiae deletion strains, locus YPR163C, strain tif3, hits give low values 1.03 | S. cerevisiae deletion strains, locus YPR167C, strain met16, hits give low values 1.01 | S. cerevisiae deletion strains, strain wtn01, hits give low values 1.05 | S. cerevisiae strains, strain wild type, hits give low values 1.01
